Data published in PubChem BioAssay (EPA / NIEHS).
Calls of active or inactive are those of the source. Rule for the calls: active = hit-call score of the fitted dose curve at least 0.9, where 1 is the maximum; inactive = score below 0.9.

What was measured:
[1] = ATG_CRE_CIS: Attagene CIS-FACTORIAL HepG2 Assay for human cAMP Responsive Element (CRE) binding protein 3 (AID 2282926); settings: HepG2 CRE cis-reporter, Attagene multiplexed mRNA; actives raise or lower the signal
In short: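 Endogenous CRE-binding activity in HepG2 is reported through a cis-regulated transfected reporter. Following a day of exposure, mRNA levels are determined by reverse transcription PCR and fluorescent fragment analysis; fits run in both directions versus DMSO.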

[2] = target: CCAAT/enhancer-binding protein beta (Homo sapiens) (UniProt P17676); test: ATG_C_EBP_CIS: Attagene CIS-FACTORIAL HepG2 Assay for human CCAAT/Enhancer Binding Protein (C/EBP) beta (AID 2282927); settings: HepG2 Attagene cis-factorial transcription factor reporter; actives raise or lower the signal
In short: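 Transiently transfected HepG2 (MRTU library, endogenous TF-driven promoters); 24 h dosing; total RNA → oligo(dT) RT → PCR → 6-FAM primer extension → HpaI digest → CE; fit bidirectionally vs DMSO.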

[3] = ATG_CMV_CIS: Attagene CIS-FACTORIAL HepG2 Assay for human CMV (Internal Marker) (AID 2282928); settings: HepG2 CMV promoter reporter, transcription factor profiling; actives raise or lower the signal;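 note: endpoint acts as a background internal control marker rather than a target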
In short: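 After transient transfection of HepG2 with reporter transcription units driven by cis-regulatory promoters, cells receive test chemical for 24 h. Labeled reporter amplicons, digested with HpaI, are sized and quantified by capillary electrophoresis against DMSO.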

[4] = ATG_DR4_LXR_CIS: Attagene CIS-FACTORIAL HepG2 Assay for human Liver X Receptor (LXR), DR4 submotif (AID 2282929); settings: HepG2 Attagene DR4 cis-reporter, mRNA transcription; actives raise or lower the signal
In short: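 Measures endogenous transcription factor activity via a DR4-driven reporter transcript in human HepG2 cells. Compounds incubated 24 h; mRNA quantified by RT-PCR and capillary electrophoresis, analysed as gain or loss of signal versus DMSO.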

[5] = target: Aryl hydrocarbon receptor (Homo sapiens) (UniProt P35869); test: ATG_Ahr_CIS: Attagene CIS-FACTORIAL HepG2 Assay for human Aryl Hydrocarbon Receptor (Ahr) (AID 2282930); settings: HepG2 AhR cis-factorial reporter transcription; actives raise or lower the signal
In short: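 Read-out: reporter mRNA quantified by RT-PCR with fluorescent primer extension and capillary electrophoresis. Human HepG2 liver cells carried transfected cis-promoter reporter units and were exposed to chemical for 24 h; gain or loss fitted relative to DMSO.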

[6] = ATG_AP_1_CIS: Attagene CIS-FACTORIAL HepG2 Assay for human Activator Protein 1 (AP-1) (AID 2282931); settings: HepG2 Attagene cis-factorial AP-1 reporter mRNA; actives raise or lower the signal
In short: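 Bidirectional concentration-response fitting against DMSO controls. Underlying signal: reporter mRNA from cis-promoter constructs in transiently transfected HepG2, measured after 24 h by RT-PCR and capillary electrophoresis.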

[7] = ATG_AP_2_CIS: Attagene CIS-FACTORIAL HepG2 Assay for human Activator Protein 2 (AP-2) (AID 2282932); settings: HepG2 AP-2 cis-reporter, Attagene transcription factor profiling; actives raise or lower the signal
In short: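 HepG2 cells transiently transfected with cis-element reporter units and exposed for 24 h. Reporter mRNA measured by RT-PCR, FAM labelling, HpaI digestion and capillary electrophoresis. Changes in either direction fitted relative to DMSO.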

[8] = ATG_BRE_CIS: Attagene CIS-FACTORIAL HepG2 Assay for human Bone Morphogenetic Protein (BMP) Response Element (BRE) (AID 2282933); settings: HepG2 BMP response element reporter, Attagene transcription factor profiling; actives raise or lower the signal
In short: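 A HepG2 multiplex reporter system measured inducible reporter mRNA 24 h post-dosing. Detection: RT-PCR, 6-FAM primer extension, HpaI digestion, capillary electrophoresis. Activity fitted bidirectionally relative to DMSO.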

[9] = target: Transcription factor E2F1 (Homo sapiens) (UniProt Q01094); test: ATG_E2F_CIS: Attagene CIS-FACTORIAL HepG2 Assay for human E2F Transcription Factor 1 (AID 2282935); settings: HepG2 Attagene cis-reporter, E2F reporter RNA transcripts; actives raise or lower the signal
In short: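 Endogenous E2F1 activity read through cis-promoter reporter units transfected into HepG2. After 24 h compound treatment, reporter mRNA measured by RT-PCR, HpaI digestion and capillary electrophoresis. Bidirectional fit versus DMSO.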

[10] = ATG_E_Box_CIS: Attagene CIS-FACTORIAL HepG2 Assay for human Enhancer Box (E-box) (AID 2282936); settings: HepG2 E-box cis-reporter transcription, actives raise or lower the signal
In short: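 HepG2 cells transiently transfected with multiplexed cis-element reporter units, dosed 24 h; reporter mRNA quantified by RT-PCR, 6-FAM labelling, HpaI digestion and capillary electrophoresis. E-box (USF1) signal fitted bidirectionally vs DMSO.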

[11] = ATG_M_61_CIS: Attagene CIS-FACTORIAL HepG2 Assay for M61 Transcription Factor (Internal Marker) (AID 2282937); settings: HepG2 Attagene CIS-FACTORIAL M61 internal marker reporter; actives raise or lower the signal
In short: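 Fluorescence from labelled cDNA fragments, separated by capillary electrophoresis, quantifies reporter induction. HepG2 cells bearing transiently transfected cis-promoter MRTUs were incubated with test chemical for 24 h; DMSO defined baseline for gain/loss fitting.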

[12] = ATG_EGR_CIS: Attagene CIS-FACTORIAL HepG2 Assay for human Early Growth Response 1 (EGR1) (AID 2282938); settings: HepG2 Attagene CIS-FACTORIAL EGR reporter mRNA; actives raise or lower the signal
In short: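 Cell-based multiplex transcription assay: HepG2 carrying transfected cis-element reporter units, 24 h chemical treatment. Fluorescence from capillary electrophoresis of RT-PCR products gives mRNA levels; fitting is bidirectional relative to DMSO.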

[13] = ATG_M_19_CIS: Attagene CIS-FACTORIAL HepG2 Assay for M19 Transcription Factor (Internal Marker) (AID 2282939); settings: HepG2 Attagene CIS-FACTORIAL M19 internal marker reporter; actives raise or lower the signal
In short: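 Chemical-treated HepG2 (24 h) with MRTU constructs; reporter transcripts detected by fluorescent RT-PCR fragment analysis on capillary electrophoresis. Internal background marker, DMSO as baseline.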

[14] = ATG_Ets_CIS: Attagene CIS-FACTORIAL HepG2 Assay for human Erythroblast Transformation Specific (ETS) (AID 2282941); settings: HepG2 ETS cis-reporter transcription, actives raise or lower the signal
In short: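 Human HepG2 hepatoma cells were transiently transfected with promoter-driven reporter constructs and treated for 24 hours. Reporter transcripts were quantified by RT-PCR with fluorescent primer extension; bidirectional curve fitting used DMSO as reference.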

[15] = target: Hepatocyte nuclear factor 3-beta (Homo sapiens) (UniProt Q9Y261); test: ATG_FoxA2_CIS: Attagene CIS-FACTORIAL HepG2 Assay for human Forkhead box A2 (FOXA2) (AID 2282942); settings: HepG2 cis-reporter transcription factor activity, 24 h; actives raise or lower the signal
In short: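 In transiently transfected human HepG2 cells, promoter-driven reporter mRNA levels after 24 h chemical exposure are determined via RT-PCR with capillary electrophoresis. DMSO serves as baseline for bidirectional fitting.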

[16] = ATG_FoxO_CIS: Attagene CIS-FACTORIAL HepG2 Assay for human Forkhead box O (FoxO) (AID 2282943); settings: HepG2 Attagene cis-reporter, FoxO element, mRNA; actives raise or lower the signal
In short: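 Read-out: fluorescence of 6-FAM-labelled reporter cDNA fragments resolved by capillary electrophoresis. Transiently transfected HepG2 cells were dosed for 24 h; activity fitted in both directions relative to DMSO controls.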

[17] = ATG_GATA_CIS: Attagene CIS-FACTORIAL HepG2 Assay for human GATA Binding Protein (AID 2282944); settings: HepG2 GATA cis-element reporter, Attagene multiplex mRNA; actives raise or lower the signal
In short: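 Transfected cis-reporter HepG2 cells were treated with chemicals for 24 hours. Total RNA was then converted to cDNA, amplified with reporter-specific primers and analysed by fluorescent capillary electrophoresis, using DMSO-treated wells as baseline.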

[18] = ATG_GLI_CIS: Attagene CIS-FACTORIAL HepG2 Assay for human Zinc Finger Protein GLI1 (AID 2282945); settings: HepG2, Attagene cis-factorial reporter mRNA, GLI element; actives raise or lower the signal
In short: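 Transiently transfected HepG2 cells report endogenous transcription factor activity via cis-element-driven reporter units. After 24 h compound exposure, reporter mRNA was measured by RT-PCR with capillary electrophoresis; bidirectional fitting against DMSO baseline.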

[19] = ATG_ERE_CIS: Attagene CIS-FACTORIAL HepG2 Assay for Estrogen Response Element (ERE) (AID 2282940); settings: HepG2 ERE cis-reporter, Attagene RNA transcript; actives raise or lower the signal
In short: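 Human liver cells (HepG2) bearing transiently transfected, promoter-regulated reporter units were exposed 24 h. Reporter mRNA induction was detected by capillary electrophoresis of labelled RT-PCR products and fitted bidirectionally to DMSO.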

Sequence of Aryl hydrocarbon receptor (Homo sapiens) (P35869 whole entry, looked up): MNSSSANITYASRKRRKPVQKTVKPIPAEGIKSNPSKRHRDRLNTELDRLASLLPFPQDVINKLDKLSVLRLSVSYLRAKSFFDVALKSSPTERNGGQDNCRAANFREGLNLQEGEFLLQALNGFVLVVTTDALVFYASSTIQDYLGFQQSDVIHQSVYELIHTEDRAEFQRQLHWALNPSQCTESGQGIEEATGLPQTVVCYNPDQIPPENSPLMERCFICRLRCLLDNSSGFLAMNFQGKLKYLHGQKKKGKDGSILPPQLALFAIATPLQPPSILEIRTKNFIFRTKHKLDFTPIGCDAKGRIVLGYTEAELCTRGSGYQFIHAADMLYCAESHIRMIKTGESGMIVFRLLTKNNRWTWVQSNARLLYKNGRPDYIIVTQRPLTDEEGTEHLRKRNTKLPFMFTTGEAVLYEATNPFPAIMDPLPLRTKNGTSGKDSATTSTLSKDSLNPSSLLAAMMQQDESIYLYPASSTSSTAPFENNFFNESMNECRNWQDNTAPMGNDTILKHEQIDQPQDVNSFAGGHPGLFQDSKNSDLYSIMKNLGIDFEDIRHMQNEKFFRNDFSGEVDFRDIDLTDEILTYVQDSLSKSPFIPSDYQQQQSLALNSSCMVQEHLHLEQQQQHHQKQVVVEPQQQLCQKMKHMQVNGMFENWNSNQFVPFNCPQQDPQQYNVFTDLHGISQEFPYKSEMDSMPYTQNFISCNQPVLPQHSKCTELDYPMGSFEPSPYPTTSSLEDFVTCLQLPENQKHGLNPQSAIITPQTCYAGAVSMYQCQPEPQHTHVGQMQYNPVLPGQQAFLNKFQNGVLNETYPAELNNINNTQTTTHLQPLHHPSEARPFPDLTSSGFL
Sequence of Transcription factor E2F1 (Homo sapiens) (Q01094 whole entry, looked up): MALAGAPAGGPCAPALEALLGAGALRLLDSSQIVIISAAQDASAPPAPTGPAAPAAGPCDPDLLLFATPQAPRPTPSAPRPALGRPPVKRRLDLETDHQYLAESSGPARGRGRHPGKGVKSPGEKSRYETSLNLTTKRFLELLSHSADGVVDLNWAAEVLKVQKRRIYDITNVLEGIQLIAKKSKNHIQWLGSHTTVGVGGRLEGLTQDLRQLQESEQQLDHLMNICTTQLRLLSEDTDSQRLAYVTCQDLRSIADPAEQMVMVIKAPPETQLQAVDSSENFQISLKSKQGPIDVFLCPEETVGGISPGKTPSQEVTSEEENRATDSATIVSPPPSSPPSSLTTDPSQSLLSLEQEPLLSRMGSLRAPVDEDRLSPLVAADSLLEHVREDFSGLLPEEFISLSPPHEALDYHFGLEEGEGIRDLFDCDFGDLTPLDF
Sequence of CCAAT/enhancer-binding protein beta (Homo sapiens) (P17676 whole entry, looked up): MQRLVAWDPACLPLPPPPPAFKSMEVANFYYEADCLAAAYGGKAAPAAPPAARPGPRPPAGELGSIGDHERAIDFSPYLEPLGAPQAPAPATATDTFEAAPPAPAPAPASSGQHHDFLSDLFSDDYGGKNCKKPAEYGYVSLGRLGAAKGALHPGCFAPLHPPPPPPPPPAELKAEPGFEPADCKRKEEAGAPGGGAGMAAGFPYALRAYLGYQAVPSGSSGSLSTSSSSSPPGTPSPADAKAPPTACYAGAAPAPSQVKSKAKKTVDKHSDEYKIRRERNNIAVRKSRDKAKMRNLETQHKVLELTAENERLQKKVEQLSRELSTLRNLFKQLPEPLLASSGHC
Sequence of Hepatocyte nuclear factor 3-beta (Homo sapiens) (Q9Y261 whole entry, looked up): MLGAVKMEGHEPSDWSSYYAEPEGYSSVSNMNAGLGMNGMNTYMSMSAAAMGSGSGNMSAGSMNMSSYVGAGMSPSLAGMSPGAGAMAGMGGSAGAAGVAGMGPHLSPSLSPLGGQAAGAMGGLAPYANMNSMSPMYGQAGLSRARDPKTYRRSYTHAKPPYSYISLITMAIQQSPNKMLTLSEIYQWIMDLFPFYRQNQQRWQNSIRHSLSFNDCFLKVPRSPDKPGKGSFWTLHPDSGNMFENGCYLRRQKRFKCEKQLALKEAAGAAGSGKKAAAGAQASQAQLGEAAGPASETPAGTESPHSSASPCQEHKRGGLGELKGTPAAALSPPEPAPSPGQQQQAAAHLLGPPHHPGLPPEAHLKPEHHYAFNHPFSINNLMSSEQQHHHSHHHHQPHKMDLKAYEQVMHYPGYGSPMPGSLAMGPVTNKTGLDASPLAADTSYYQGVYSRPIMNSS

CCCC/C=C\CCCCCCCCCC=O
outcome [1]: inactive | outcome [2]: inactive | outcome [3]: inactive | outcome [4]: inactive | outcome [5]: inactive | outcome [6]: inactive | outcome [7]: inactive | outcome [8]: inactive | outcome [9]: inactive | outcome [10]: inactive | outcome [11]: inactive | outcome [12]: inactive | outcome [13]: inactive | outcome [14]: inactive | outcome [15]: inactive | outcome [16]: inactive | outcome [17]: inactive | outcome [18]: inactive

O=[N+]([O-])c1ccc(C=Cc2ccc([N+](=O)[O-])cc2S(=O)(=O)O)c(S(=O)(=O)O)c1
outcome [1]: inactive | outcome [2]: inactive | outcome [3]: inactive | outcome [4]: inactive | outcome [5]: inactive | outcome [6]: inactive | outcome [7]: inactive | outcome [8]: inactive | outcome [9]: inactive | outcome [10]: inactive | outcome [11]: inactive | outcome [12]: inactive | outcome [13]: inactive | AC50 [19]: 62.3 µM (active) | outcome [14]: inactive | outcome [15]: inactive | outcome [17]: inactive | outcome [18]: inactive

c1ccc(CCCc2ccccn2)cc1
outcome [1]: inactive | outcome [2]: inactive | outcome [3]: inactive | outcome [4]: inactive | outcome [5]: inactive | outcome [6]: inactive | outcome [7]: inactive | outcome [8]: inactive | AC50 [9]: 72.7 µM (active) | outcome [10]: inactive | outcome [11]: inactive | outcome [12]: inactive | outcome [13]: inactive | outcome [19]: inactive | outcome [14]: inactive | outcome [15]: inactive | outcome [16]: inactive | outcome [17]: inactive | outcome [18]: inactive

O=C(O)c1ccc(C(=O)O)cc1
outcome [1]: inactive | outcome [2]: inactive | outcome [3]: inactive | outcome [4]: inactive | outcome [5]: inactive | outcome [6]: inactive | outcome [7]: inactive | outcome [8]: inactive | outcome [9]: inactive | outcome [10]: inactive | outcome [11]: inactive | outcome [12]: inactive | outcome [13]: inactive | outcome [14]: inactive | outcome [15]: inactive | outcome [17]: inactive | outcome [18]: inactive

O=C(O)c1ccc([N+](=O)[O-])cc1
outcome [1]: inactive | outcome [2]: inactive | outcome [3]: inactive | outcome [4]: inactive | outcome [5]: inactive | outcome [6]: inactive | outcome [7]: inactive | outcome [8]: inactive | outcome [9]: inactive | outcome [10]: inactive | outcome [11]: inactive | outcome [12]: inactive | outcome [13]: inactive | outcome [14]: inactive | outcome [15]: inactive | outcome [16]: inactive | outcome [17]: inactive | outcome [18]: inactive

CN1[C@@H]2CC(OC(=O)[C@H](CO)c3ccccc3)C[C@H]1[C@@H]1O[C@@H]12 (some centres undefined)
outcome [1]: inactive | outcome [2]: inactive | outcome [3]: inactive | outcome [4]: inactive | outcome [5]: inactive | outcome [6]: inactive | outcome [7]: inactive | outcome [8]: inactive | outcome [9]: inactive | outcome [10]: inactive | outcome [11]: inactive | outcome [12]: inactive | outcome [13]: inactive | outcome [14]: inactive | outcome [15]: inactive | outcome [16]: inactive | outcome [17]: inactive | outcome [18]: inactive

CCCCCCCCCCCCN
outcome [1]: inactive | outcome [2]: inactive | outcome [3]: inactive | AC50 [4]: 10.2 µM (active) | outcome [5]: inactive | outcome [6]: inactive | outcome [7]: inactive | outcome [8]: inactive | outcome [9]: inactive | outcome [10]: inactive | outcome [11]: inactive | outcome [12]: inactive | outcome [13]: inactive | outcome [14]: inactive | outcome [15]: inactive | outcome [16]: inactive | outcome [17]: inactive | outcome [18]: inactive

CC(C)CCCCCCCOC(=O)c1ccc(C(=O)OCCCCCCCC(C)C)c(C(=O)OCCCCCCCC(C)C)c1
outcome [1]: inactive | outcome [2]: inactive | outcome [3]: inactive | outcome [4]: inactive | outcome [5]: inactive | outcome [6]: inactive | outcome [7]: inactive | outcome [8]: inactive | outcome [9]: inactive | outcome [10]: inactive | outcome [11]: inactive | outcome [12]: inactive | outcome [13]: inactive | outcome [14]: inactive | outcome [15]: inactive | outcome [16]: inactive | outcome [17]: inactive | outcome [18]: inactive
